{"source": "PubChem BioAssay", "key": {"[1]": {"assay": "LFS_MB_P medulloblastoma growth inhibition, cell-based, chromothripsis tumors, cisplatin or BGB combos (AID 1671449);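 also: cells exposed for 96 hours; 0% = vehicle DMSO and 100% = killing by high DMSO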", "details": "LFS_MB_P medulloblastoma cells"}, "[2]": {"assay": "HDN33 neuroblastoma growth inhibition, cell-based, chromothripsis tumors, cisplatin or BGB combos (AID 1671450);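 also: cells exposed to compound for four days; 0% = vehicle DMSO and 100% = cell killing by high DMSO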", "details": "HDN33 neuroblastoma cells, stronger effect = higher value"}, "[3]": {"assay": "ICB984 medulloblastoma cell growth inhibition, synergistic combos for chromothripsis tumors, cisplatin or BGB combos (AID 1671451; call rule not given here;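 also: cells exposed for 96 hours before readout; 0% = vehicle DMSO and 100% = killing by high DMSO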)", "details": "ICB984 medulloblastoma cells, drug combinations, stronger effect = higher value"}, "[4]": {"assay": "LFS_MB_1R medulloblastoma cell growth inhibition, synergistic combos for chromothripsis tumors, cisplatin or BGB combos (AID 1671452);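 also: cells exposed for 96 hours before readout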", "details": "LFS_MB_1R medulloblastoma cells, stronger effect = higher value"}, "[5]": {"assay": "HTB85 osteosarcoma cell growth inhibition, synergistic combos for chromothripsis tumors, BGB or cisplatin IC20 combos (AID 1671453);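 also: cells exposed for 96 hours before readout; 0% = vehicle DMSO and 100% = high DMSO killing control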", "details": "HTB85 osteosarcoma cells, drug combinations, stronger effect = higher value"}, "[6]": {"assay": "CRL2098 osteosarcoma cell growth inhibition, synergistic combos for chromothripsis tumors, BGB or cisplatin IC20 combos (AID 1671454);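 also: cells exposed for 96 h before readout; 0% = vehicle DMSO and 100% = killing by high DMSO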", "details": "CRL2098 osteosarcoma cells, drug combinations, stronger effect = higher value"}, "[7]": {"assay": "HD-MB03 medulloblastoma cell growth inhibition, synergistic combos for chromothripsis tumors, BGB or cisplatin IC20 combos (AID 1671455; in the data active = inhibition above about 83%;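 also: 0% = vehicle DMSO and 100% = high DMSO as cytotoxic control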)", "details": "HD-MB03 medulloblastoma cells, stronger effect = higher value"}, "[8]": {"assay": "UWB1.289 ovarian carcinoma cell growth inhibition, synergistic combos for chromothripsis tumors, BGB or cisplatin combos (AID 1671456);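 also: cells exposed to compound for four days; 0% = vehicle DMSO and 100% = killing by high DMSO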", "details": "UWB1.289 ovarian carcinoma cells, stronger effect = higher value"}, "[9]": {"assay": "LFS_MB_2R medulloblastoma cell growth inhibition, synergistic combos for chromothripsis tumors, cisplatin combos (AID 1671457);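 also: cells exposed to compound for four days before readout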", "details": "LFS_MB_2R medulloblastoma cells, stronger effect = higher value"}, "[10]": {"assay": "MDA-MB-436 breast carcinoma cell growth inhibition, synergistic combos for chromothripsis tumors, BGB or cisplatin combos (AID 1671458; call rule not given here;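 also: cells exposed for 96 hours; 0% = vehicle DMSO and 100% = killing by high DMSO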)", "details": "MDA-MB-436 breast carcinoma growth inhibition, drug combinations, stronger effect = higher value"}, "[11]": {"assay": "UWB1.289_BRCA1 ovarian cancer growth, cell-based, BGB or cisplatin combinations (AID 1671459)", "details": "UWB1.289 BRCA1 ovarian carcinoma, drug combinations, stronger effect = higher value"}, "[12]": {"assay": "human astrocyte viability loss, single and combined drugs, cytotoxicity control for chromothriptic childhood tumor combination screen, cell-based, BGB or cisplatin IC20 combos (AID 1671460);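 also: cells exposed to compounds for 96 hours before viability readout; 0% = vehicle and 100% = killing control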", "details": "Human astrocytes, drug combinations, stronger effect = higher value"}, "[13]": {"assay": "growth inhibition of BT084 medulloblastoma cells, cell-based, ICGC_MB145, cisplatin and BGB IC40 combos (AID 1671461);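 also: cells exposed to drugs for 96 hours; 0% = vehicle DMSO and 100% = high DMSO full killing control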", "details": "drug combinations, stronger effect = higher value"}, "[14]": {"assay": "growth inhibition of RCMB18 medulloblastoma cells, cell-based, cisplatin and BGB IC40 combos (AID 1671462);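 also: cells exposed to compound for four days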", "details": "stronger effect = higher value"}, "[15]": {"assay": "growth inhibition of CRL1545 osteosarcoma cells, cell-based, cisplatin and BGB IC20 combos (AID 1671464);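 also: cells exposed to compound for 96 hours before readout; 0% = vehicle DMSO and 100% = high DMSO killing control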", "details": "stronger effect = higher value"}, "[16]": {"details": "measured here: combination with BGB IC40, at 0.05 µM"}, "[17]": {"details": "measured here: with BGB IC20 combination, at 0.5 µM"}, "[18]": {"details": "measured here: with cisplatin IC20 combination, at 0.5 µM"}, "[19]": {"details": "measured here: combination with cisplatin, at 0.5 µM"}, "[20]": {"details": "measured here: combination with cisplatin, at 5 µM"}}, "note": "Where “and” joins values, the source holds several entries; their conditions need not be identical. Identical values can stand only once. Calls of active or inactive are those of the source. Rule as the data show it, unless noted: active = inhibition above about 80%; inactive = the rest."}
{"smiles": "CC(=CC(=O)OCCCCCCCCC(=O)O)CC1OCC(CC2OC2C(C)C(C)O)C(O)C1O", "note": "(stereo not drawn)", "values": [{"measurement": "inhibition", "setting": "[1]; at 0.5 µM, stronger effect = higher value", "value": "-17% (inactive) and -23.9% (inactive)"}, {"measurement": "inhibition", "setting": "[1]; measured here: combination with BGB IC20, at 0.005 µM", "value": "-2.94% and -18.6%"}, {"measurement": "inhibition", "setting": "[1]; measured here: combination with BGB IC40, at 0.005 µM", "value": "-25.4% and -12.1%"}, {"measurement": "inhibition", "setting": "[1]; [16]", "value": "-14.3% and -15.6%"}, {"measurement": "inhibition", "setting": "[1]; measured here: combination with cisplatin, at 0.5 µM, stronger effect = higher value", "value": "-17.5% and -24.1%"}, {"measurement": "inhibition", "setting": "[1]; measured here: combination with cisplatin, at 5 µM, stronger effect = higher value", "value": "-33.1% and 1.08%"}, {"measurement": "inhibition", "setting": "[2]; BGB combo, at 5 µM", "value": "-14.8% and -17.7%"}, {"measurement": "inhibition", "setting": "[2]; at 0.5 µM", "value": "-9.45% (inactive) and -27.8% (inactive)"}, {"measurement": "inhibition", "setting": "[2]; cisplatin combo, at 5 µM", "value": "6.33% and -11.4%"}, {"measurement": "inhibition", "setting": "[2]; [17]", "value": "-8.51% and -26.5%"}, {"measurement": "inhibition", "setting": "[2]; [18]", "value": "-15.9% and -22.8%"}, {"measurement": "inhibition", "setting": "[2]; single agent, at 5 µM", "value": "-7.18% and -31.8%"}, {"measurement": "inhibition", "setting": "[3]; BGB IC20 combo, at 0.005 µM", "value": "-1.97% and -19.7%"}, {"measurement": "inhibition", "setting": "[3]; BGB IC40 combo, at 0.005 µM", "value": "-39% and 3.24%"}, {"measurement": "inhibition", "setting": "[3]; BGB IC40 combo, at 0.05 µM", "value": "-33.4% and -9.88%"}, {"measurement": "inhibition", "setting": "[3]; at 0.5 µM", "value": "-17% (inactive) and -12.7% (inactive)"}, {"measurement": "inhibition", "setting": "[3]; cisplatin combo, at 0.05 µM", "value": "-38.6% and -12.9%"}, {"measurement": "inhibition", "setting": "[3]; cisplatin combo, at 0.5 µM", "value": "-14.9% and -15.5%"}, {"measurement": "inhibition", "setting": "[3]; cisplatin combo, at 5 µM", "value": "-35% and -37.3%"}, {"measurement": "inhibition", "setting": "[3]; measured here: 5 uM single agent, at 5 µM", "value": "-25.3% and -26.1%"}, {"measurement": "inhibition", "setting": "[4]; at 0.5 µM", "value": "-33.1% (inactive) and -17.5% (inactive)"}, {"measurement": "inhibition", "setting": "[4]; [16]", "value": "-28.7% and -19%"}, {"measurement": "inhibition", "setting": "[4]; [19]", "value": "-76% and -15.9%"}, {"measurement": "inhibition", "setting": "[4]; [20]", "value": "-33.5% and -12.5%"}, {"measurement": "inhibition", "setting": "[5]; at 0.5 µM", "value": "-4.51% (inactive) and -3.63% (inactive)"}, {"measurement": "inhibition", "setting": "[5]; measured here: with BGB IC20, at 0.5 µM", "value": "-6.68% and -16.9%"}, {"measurement": "inhibition", "setting": "[5]; measured here: with BGB IC20, at 5 µM", "value": "0.575% and -34.3%"}, {"measurement": "inhibition", "setting": "[5]; measured here: with cisplatin IC20, at 0.5 µM", "value": "-18.6% and 8%"}, {"measurement": "inhibition", "setting": "[5]; measured here: with cisplatin IC20, at 5 µM", "value": "-13.7% and -38.9%"}, {"measurement": "inhibition", "setting": "[5]; single agent, at 5 µM", "value": "1.75% and -9.62%"}, {"measurement": "inhibition", "setting": "[6]; at 0.5 µM", "value": "-26.3% (inactive) and -42.8% (inactive)"}, {"measurement": "inhibition", "setting": "[6]; measured here: combination with BGB at IC20, at 0.5 µM", "value": "-3.72% and -29.5%"}, {"measurement": "inhibition", "setting": "[6]; measured here: combination with cisplatin at IC20, at 0.5 µM", "value": "-3.83% and -44%"}, {"measurement": "inhibition", "setting": "[7]; at 0.5 µM", "value": "-5.45% (inactive) and -14.3% (inactive)"}, {"measurement": "inhibition", "setting": "[7]; measured here: combo with BGB at IC20, at 0.5 µM", "value": "-13% and -2.83%"}, {"measurement": "inhibition", "setting": "[7]; measured here: combo with cisplatin at IC20, at 0.5 µM", "value": "-4.76% and -27.9%"}, {"measurement": "inhibition", "setting": "[8]; at 0.5 µM", "value": "-10.9% (inactive) and -9.1% (inactive)"}, {"measurement": "inhibition", "setting": "[8]; measured here: inhibition with BGB combination, at 0.05 µM", "value": "-7.06% and -24.4%"}, {"measurement": "inhibition", "setting": "[8]; measured here: inhibition with cisplatin combination, at 0.05 µM", "value": "-16.6% and -1.73%"}, {"measurement": "inhibition", "setting": "[9]; at 0.5 µM", "value": "-29.1% (inactive) and -8.5% (inactive)"}, {"measurement": "inhibition", "setting": "[9]; [19]", "value": "-31.2% and -4.9%"}, {"measurement": "inhibition", "setting": "[9]; [20]", "value": "-23.6% and -39.7%"}, {"measurement": "inhibition", "setting": "[10]; at 0.5 µM", "value": "-14.5% (inactive) and -24.2% (inactive)"}, {"measurement": "inhibition", "setting": "[10]; measured here: BGB combination, at 0.5 µM", "value": "-14.9% and -16%"}, {"measurement": "inhibition", "setting": "[10]; measured here: BGB combination, at 5 µM", "value": "-17.5% and -14.8%"}, {"measurement": "inhibition", "setting": "[10]; measured here: cisplatin combination, at 0.5 µM", "value": "-18.1% and -43.4%"}, {"measurement": "inhibition", "setting": "[10]; measured here: cisplatin combination, at 5 µM", "value": "-22.7% and -18.3%"}, {"measurement": "inhibition", "setting": "[11]; BGB combination, concentration series, at 5 µM", "value": "0.308% and -20.1%"}, {"measurement": "inhibition", "setting": "[11]; at 0.5 µM", "value": "-2.59% (inactive) and -13% (inactive)"}, {"measurement": "inhibition", "setting": "[11]; cisplatin combination, concentration series, at 5 µM", "value": "9.16% and -8.98%"}, {"measurement": "inhibition", "setting": "[12]; at 0.5 µM", "value": "9.62% (inactive) and -5.3% (inactive)"}, {"measurement": "inhibition", "setting": "[12]; measured here: combo with BGB IC20, at 0.5 µM", "value": "10.3% and 3.21%"}, {"measurement": "inhibition", "setting": "[12]; measured here: combo with cisplatin IC20, at 0.5 µM", "value": "3.29% and -21.1%"}, {"measurement": "inhibition", "setting": "[13]; at 0.5 µM", "value": "-23.1% (inactive) and -16.1% (inactive)"}, {"measurement": "inhibition", "setting": "[13]; cisplatin combination, at 0.5 µM", "value": "-23.9% and -16.7%"}, {"measurement": "inhibition", "setting": "[13]; cisplatin combination, at 5 µM", "value": "-18.9% and -3.71%"}, {"measurement": "inhibition", "setting": "[13]; measured here: BGB IC40 combination 0.05 uM, at 0.05 µM", "value": "-21.3% and 12.3%"}, {"measurement": "inhibition", "setting": "[13]; single agent, at 5 µM", "value": "-11.4% and -22.4%"}, {"measurement": "inhibition", "setting": "[14]; at 0.5 µM", "value": "-6.07% (inactive) and -7.9% (inactive)"}, {"measurement": "inhibition", "setting": "[14]; cisplatin combo, at 5 µM", "value": "-30.1% and -5.18%"}, {"measurement": "inhibition", "setting": "[14]; measured here: BGB IC40 combination, at 0.05 µM", "value": "6.38% and -10.7%"}, {"measurement": "inhibition", "setting": "[14]; [19]", "value": "18.9% and -20.9%"}, {"measurement": "inhibition", "setting": "[14]; single agent, at 5 µM", "value": "-45.8% and -19.9%"}, {"measurement": "inhibition", "setting": "[15]; at 0.5 µM", "value": "-2.77% (inactive) and -21.4% (inactive)"}, {"measurement": "inhibition", "setting": "[15]; [17]", "value": "-13.1% and -9.57%"}, {"measurement": "inhibition", "setting": "[15]; [18]", "value": "2.38% and -30.2%"}, {"measurement": "inhibition", "setting": "[15]; single agent, at 0.05 µM", "value": "22.2% and -47.2%"}, {"measurement": "inhibition", "setting": "[15]; single agent, at 5 µM", "value": "3.87% and -28.5%"}]}
